# 14-3-3 Bad PPI = inhibitors of 14-3-3 zeta/Bad binding, primary screen, biochemical, TR-FRET, bovine 14-3-3 zeta; 14-3-3 protein zeta/delta (Bos taurus), P63103; TR-FRET 14-3-3zeta/Dy647-pBad peptide displacement, 1 h; inhibition, % at 21.7 µM; 220,000 compounds, 0.71% hits; AID 781, 2007;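 active = inhibition above about 70%, limit read from the data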;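 also: 0% = full 14-3-3 plus peptide FRET controls and 100% = background without 14-3-3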
# Target sequence (P63103 whole entry, looked up): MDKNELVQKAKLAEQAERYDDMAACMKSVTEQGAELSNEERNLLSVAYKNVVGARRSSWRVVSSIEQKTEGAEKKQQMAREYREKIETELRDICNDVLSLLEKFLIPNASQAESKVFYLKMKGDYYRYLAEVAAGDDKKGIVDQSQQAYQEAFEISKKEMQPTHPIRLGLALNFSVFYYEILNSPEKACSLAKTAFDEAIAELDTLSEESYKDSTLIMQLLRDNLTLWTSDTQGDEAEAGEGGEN
# Mcl1-Noxa inh = Mcl-1/Noxa binding inhibitors, primary screen, biochemical, TR-FRET, 1536-well | inhibition, % at 21.7 µM | 220,000 compounds, 1.5% hits | TR-FRET Mcl-1/Noxa peptide binding, 2 h | Induced myeloid leukemia cell differentiation protein Mcl-1 (Homo sapiens), Q07820;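 active = compounds that cut the protein-peptide binding signal by more than 50% relative to plate controls in a single-dose test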;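 also: His-tagged Mcl-1 with rhodamine Noxa BH3 peptide and terbium anti-His antibody; 0% = Mcl-1 plus Noxa peptide wells and 100% = peptide-only wells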
# Mcl1 Bid PPI = Mcl-1/Bid binding inhibitors, primary screen, biochemical, TR-FRET, 1536-well. TR-FRET Mcl-1/Bid-Dy647 peptide binding. Induced myeloid leukemia cell differentiation protein Mcl-1 (Homo sapiens), Q07820. 220,000 compounds, 0.97% hits. inhibition, % at 21.7 µM;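 active = compounds that cut the binding signal by more than half at the single screening dose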;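 also: His-tagged Mcl-1 with europium anti-His antibody binding Bid BH3 peptide; 0% = Mcl-1 plus peptide wells and 100% = peptide-only wells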
# Bim-Mcl-1 = inhibitors of Bim peptide binding to Mcl-1, primary screen, biochemical, bead-based flow cytometry, multiplex | Induced myeloid leukemia cell differentiation protein Mcl-1 (Homo sapiens), Q07820 | Bim peptide-Mcl-1 binding | inhibition, % at 10 µM | 190,000 compounds, 0.1% hits | AID 1009, 2008; in the data active = inhibition above about 40%;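 also: 0% = no compound tracer wells and 100% = peptide blocker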
# NCF1 inh = p47phox/p22phox peptide binding inhibitors, primary screen, biochemical, uHTS, NADPH oxidase regulatory subunit | Neutrophil cytosol factor 1 (Homo sapiens), P14598 | fluorescence polarization, 2 h | inhibition, % at 24.7 µM | 220,000 compounds, 0.53% hits;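 active = inhibition above about 30%, limit read from the data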;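 also: 0% = p47phox with labelled peptide and 100% = labelled peptide alone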
# The depositor's hits bear a star; nt = not tested or not shown; [ ] = remark or other dose. Hits are enriched below; roughly 3.1% of the tested compounds scored in any of these assays.
SMILES,14-3-3 Bad PPI,Mcl1-Noxa inh,Mcl1 Bid PPI,Bim-Mcl-1,NCF1 inh
Cc1ccc(C)n1-c1ccc(C(=O)N/N=C/c2ccncc2)cc1,-7,37,-18,1,-18
COc1ccc(OCc2nc(N)nc(Nc3ccccc3OC)n2)cc1,6,-6,-23,0,99*
CCOc1ccc2nc(SCC(=O)Nc3ccc4c(c3)OCO4)sc2c1,-13,2,-1,9,-10
Cc1ccc(C(=O)C2(C)C3c4cc(Br)ccc4OC(=O)C32C(=O)c2ccco2)cc1 (stereo not drawn),-7,-6,-9,0,-9
COc1ccc2c(n1)Sc1nc3ccccc3nc1N2,-4,17,-48,nt,-17
COc1ccc(-c2cc3ccccc3oc2=O)cc1NC(=O)c1ccc(Br)o1,43,-70,60*,-17,41*
O=C(CSc1nc2ncc(Br)cc2[nH]1)c1ccc([N+](=O)[O-])cc1,-4,30,-52,-4,1
Cc1ccc(NC(=O)c2ccco2)cc1C,-3,-6,-6,-1,-18
O=C(NNC(=O)C12CC3CC(CC(C3)C1)C2)c1ccco1,6,-4,-20,88*,3
O=C(NNc1c2ccccc2nc2ccccc12)c1ccc(O)cc1,-10,51*,-65,-4,-13
Cc1ccc2nc(Cl)c(/C=N/NC(=O)[C@H]3C[C@@H]3c3ccccc3)cc2c1,-2,6,-2,-3,31*
COc1cc(/C=C2\SC(=O)N(CC(=O)Nc3cccc(C)c3)C2=O)cc([N+](=O)[O-])c1O,2,59*,-18,-1,-18
COC(=O)c1cc(COC(=O)c2nc3nccc(C)n3n2)oc1C,-7,3,-14,-8,-11
Cc1ccc(-n2cccc2/C=C2\C(=N)N3N=C(c4ccco4)SC3=NC2=O)cc1,74*,94*,79*,-3,-81
CC(C)(C)c1cc(CN2CCN(CCO)CC2)cc(C(C)(C)C)c1O,21,28,62*,-4,-8
CCCCCn1cnc2c(sc3nc4c(cc32)CSC(C)(C)C4)c1=O,6,-4,-55,-2,-4
O=C(Cn1cc(C(F)(F)F)ccc1=O)N/N=C/c1ccccc1,-5,4,-22,-4,0
Cc1cccc(/C=C/C(=O)c2ccc(NC3=NCCCS3)cc2)c1,1,88*,27,-4,-2
Cc1ccc(S(=O)(=O)Nc2cnn(-c3ccccc3)c(=O)c2Cl)cc1,-6,14,-1,-3,6
CCN(c1ccccc1)S(=O)(=O)c1ccc(Cl)c(NC(=O)CN2C(=O)NC3(CCCC3)C2=O)c1,10,12,-17,nt,-4
COC(=O)N=Nc1c(O)[nH]c2ccc(Br)cc12,-2,-12,-22,nt,-11
Cc1nc(C)c(C(=O)Nc2ncc([N+](=O)[O-])s2)o1,22,69*,-22,0,-7
CC(C)CN(CCCNC(=O)CN1C(=O)COc2ccc(S(=O)(=O)N3CCCC3)cc21)CC(C)C,5,11,-1,-1,3
CC(C)(C)c1ccc(C(=O)NNC(=O)C2CCCCC2)cc1,0,15,-3,-2,31*
O=C(Nc1ccc2c(c1)OCCO2)c1cccc2nc3ccccc3nc12,10,62*,21,6,21
O=C(CSc1nc2ccc([N+](=O)[O-])cc2[nH]1)c1ccc2ccccc2c1,-11,62*,29,0,-13
COc1cc(/C=C(/NC(=O)c2ccccc2)C(=O)N2CCN(C)CC2)c([N+](=O)[O-])cc1OC,11,6,4,-7,36*
CCOC(=O)C1CCCN(C(=O)COc2ccccc2O)C1 (stereo not drawn),2,-10,-28,0,-3
FC(F)(F)c1ccc(C2Nc3cccc4cccc(c34)N2)cc1,0,27,-53,-2,-1
COC(=O)c1sc2nc(C)nc(SCC(=O)N3CCC(C(=O)O)CC3)c2c1C,-14,9,-9,-1,-2

# Compound activity from PubChem BioAssay.
